{"source": "PubChem BioAssay", "key": {"[1]": {"assay": "optical density shifts of acrAB sulA E. coli – strain DRC41, OD650, 48 h, E. coli filamentation inducer project, primary screen (AID 1152);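 also: E. coli MC1000 strain DRC41 lacking acrAB efflux pump and sulA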", "details": "higher = more signal, called active from +8 up or from −8 down"}, "[2]": {"assay": "probe aLefty1 binding on compound microarray – biochemical, small-molecule microarray, 635/667 nm fluorescence, primary screen (AID 1153);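 also: score merges spot fluorescence with signal-to-noise ratio from the scanned slide images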", "details": "higher = more signal"}, "[3]": {"assay": "plasmodial surface anion channel blockers, osmotic lysis – cell-based, P. falciparum Indochina, OD700, 1 h, primary screen (AID 1154)", "details": "P. falciparum Indochina infected RBC osmotic lysis, higher = more signal, called active from +8 up or from −8 down"}, "[4]": {"assay": "plasmodial surface anion channel blockers, osmotic lysis – cell-based, P. falciparum Indochina, OD700, 2 h, primary screen (AID 1155);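 also: lysis reports solute entry through the parasite surface anion channel PSAC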", "details": "P. falciparum Indochina infected erythrocytes, higher = more signal, called active from +8 up or from −8 down"}, "[5]": {"assay": "changes in parasitized red cell lysis, either direction – P. falciparum Indochina, OD700, 3 h, PSAC antagonist project, primary screen (AID 1156)", "details": "P. falciparum-infected erythrocytes, osmotic lysis, higher = more signal, called active from +8 up or from −8 down"}, "[6]": {"assay": "plasmodial surface anion channel blockers, osmotic lysis – cell-based, P. falciparum Indochina, OD700, 18 h, primary screen (AID 1157)", "details": "P. falciparum Indochina infected erythrocytes, osmotic lysis OD700, 18 h; higher = more signal, called active from +8 up or from −8 down"}, "[7]": {"assay": "S6 kinase pathway phospho-S6 level changes – cell-based, A549, cytoblot, luminescence, serum-stimulated, primary screen (AID 1158);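 also: signal is phosphorylated S6 detected by cytoblot immunostaining with HRP secondary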", "details": "5 h, higher = more signal"}, "[8]": {"target": "NADPH oxidase 2 (Homo sapiens) (UniProt P04839)", "sequence (P04839 whole entry, looked up)": "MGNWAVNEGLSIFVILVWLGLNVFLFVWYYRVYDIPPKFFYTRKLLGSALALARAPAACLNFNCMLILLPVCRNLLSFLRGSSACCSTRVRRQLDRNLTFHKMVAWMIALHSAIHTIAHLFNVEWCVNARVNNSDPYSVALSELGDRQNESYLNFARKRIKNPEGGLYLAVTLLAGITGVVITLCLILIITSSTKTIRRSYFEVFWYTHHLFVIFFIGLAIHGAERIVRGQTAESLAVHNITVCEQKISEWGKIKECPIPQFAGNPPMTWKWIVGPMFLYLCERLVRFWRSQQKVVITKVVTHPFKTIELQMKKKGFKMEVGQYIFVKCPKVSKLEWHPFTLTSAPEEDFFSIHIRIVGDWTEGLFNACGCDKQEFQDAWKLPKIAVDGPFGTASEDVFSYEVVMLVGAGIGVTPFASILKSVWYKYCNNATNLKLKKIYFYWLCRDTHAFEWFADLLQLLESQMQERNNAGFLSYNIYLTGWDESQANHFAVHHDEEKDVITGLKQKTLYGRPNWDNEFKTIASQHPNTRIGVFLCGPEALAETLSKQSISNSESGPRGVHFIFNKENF", "assay": "compounds shifting NOX2 Amplex Red fluorescence – cell-based, HEK293-NOX2, PMA-stimulated, NOX inhibitor project, primary screen (AID 1159); also: test concentration not given here", "details": "45 min, higher = more signal, called active from +8 up or from −8 down"}, "[9]": {"target": "NADPH oxidase 4 (Homo sapiens) (UniProt Q9NPH5)", "sequence (Q9NPH5 whole entry, looked up)": "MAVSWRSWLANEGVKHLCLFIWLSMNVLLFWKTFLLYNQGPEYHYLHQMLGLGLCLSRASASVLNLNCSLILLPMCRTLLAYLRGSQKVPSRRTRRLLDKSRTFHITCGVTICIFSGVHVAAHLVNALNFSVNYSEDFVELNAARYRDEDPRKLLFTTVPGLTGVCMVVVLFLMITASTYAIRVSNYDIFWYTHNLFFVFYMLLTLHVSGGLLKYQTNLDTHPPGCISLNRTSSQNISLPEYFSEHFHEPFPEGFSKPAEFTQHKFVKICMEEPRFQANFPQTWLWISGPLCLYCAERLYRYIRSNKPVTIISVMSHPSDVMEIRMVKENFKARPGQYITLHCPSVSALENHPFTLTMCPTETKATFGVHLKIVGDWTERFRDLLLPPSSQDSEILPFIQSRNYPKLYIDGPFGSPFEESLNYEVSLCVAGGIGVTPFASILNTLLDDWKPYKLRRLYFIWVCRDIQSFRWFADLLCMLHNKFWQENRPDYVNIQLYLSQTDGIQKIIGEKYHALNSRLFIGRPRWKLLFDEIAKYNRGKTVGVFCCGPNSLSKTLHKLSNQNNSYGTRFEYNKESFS", "assay": "compounds shifting NOX4 Amplex Red fluorescence – cell-based, HEK293-NOX4, tetracycline-induced, NOX inhibitor project, primary screen (AID 1160)", "details": "HEK293-NOX4, Amplex Red H2O2 fluorescence, 45 min; higher = more signal, called active from +8 up or from −8 down"}, "[10]": {"target": "NADPH oxidase 5 (Homo sapiens) (UniProt Q96PH1)", "sequence (Q96PH1 whole entry, looked up)": "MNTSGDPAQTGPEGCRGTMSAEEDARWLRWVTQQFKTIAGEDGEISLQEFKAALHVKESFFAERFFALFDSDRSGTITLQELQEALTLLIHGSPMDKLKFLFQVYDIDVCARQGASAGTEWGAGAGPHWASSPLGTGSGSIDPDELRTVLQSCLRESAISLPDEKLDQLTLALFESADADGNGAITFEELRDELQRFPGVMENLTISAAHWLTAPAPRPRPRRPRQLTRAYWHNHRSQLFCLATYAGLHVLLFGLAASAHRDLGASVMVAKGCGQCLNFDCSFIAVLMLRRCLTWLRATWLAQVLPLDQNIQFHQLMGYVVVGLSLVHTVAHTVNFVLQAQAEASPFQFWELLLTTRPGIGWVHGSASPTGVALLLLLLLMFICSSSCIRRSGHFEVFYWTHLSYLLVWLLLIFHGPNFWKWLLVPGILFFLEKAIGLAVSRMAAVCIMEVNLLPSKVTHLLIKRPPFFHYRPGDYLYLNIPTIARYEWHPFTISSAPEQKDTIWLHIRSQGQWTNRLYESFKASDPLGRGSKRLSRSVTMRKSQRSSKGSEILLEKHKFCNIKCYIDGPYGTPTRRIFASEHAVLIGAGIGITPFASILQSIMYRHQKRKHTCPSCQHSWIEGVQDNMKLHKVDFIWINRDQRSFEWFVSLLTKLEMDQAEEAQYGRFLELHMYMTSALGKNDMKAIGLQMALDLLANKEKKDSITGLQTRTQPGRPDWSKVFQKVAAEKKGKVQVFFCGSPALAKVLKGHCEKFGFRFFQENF", "assay": "compounds shifting NOX5 Amplex Red fluorescence – cell-based, HEK293-NOX5, NOX inhibitor project, primary screen (AID 1161)", "details": "HEK293-NOX5, ionomycin, 45 min, higher = more signal"}, "[11]": {"assay": "compound effects on lung adenocarcinoma cell viability – A549, calcein-AM fluorescence, 48 h, basal, profiling panel (AID 1162); also: test concentration not given here", "details": "higher = more signal"}, "[12]": {"assay": "compound effects on differentiated 3T3-L1 adipocyte viability – cell-based, 3T3-L1 adipocytes, calcein-AM fluorescence, 48 h, basal, profiling panel (AID 1163); also: test concentration not given here", "details": "3T3-L1 adipocytes viability, higher = more signal"}, "[13]": {"assay": "compound effects on hepatocellular carcinoma cell viability – HepG2, calcein-AM fluorescence, 48 h, basal, profiling panel (AID 1164); also: test concentration not given here", "details": "higher = more signal"}, "[14]": {"assay": "compound effects on multiple myeloma cell viability – MM1S, calcein-AM fluorescence, 48 h, basal, profiling panel (AID 1165); also: test concentration not given here", "details": "higher = more signal"}, "[15]": {"assay": "calcein-AM signal in unstimulated myeloma cells – cell-based, calcein-AM fluorescence, 48 h, PK04 Diversity Set, profiling panel (AID 1166);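 also: cells grown under basal conditions without added stimulus; test concentration not given here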", "details": "RPMI8226 myeloma viability, higher = more signal"}, "[16]": {"assay": "JC-1 mitochondrial signal, unstimulated HepG2 cells – cell-based, JC-1 fluorescence, 24 h, 100 nL compound, profiling panel (AID 1167); also: test concentration not given here", "details": "HepG2 mitochondrial potential, higher = more signal"}, "[17]": {"assay": "JC-1 mitochondrial signal, unstimulated adipocytes – cell-based, JC-1 fluorescence, 3T3-L1 adipocytes, 24 h, 100 nL compound, profiling panel (AID 1168); also: test concentration not given here", "details": "JC-1 mitochondrial fluorescence, higher = more signal, called active from +8 up or from −8 down"}, "[18]": {"assay": "JC-1 mitochondrial signal, unstimulated myeloma cells – cell-based, JC-1 fluorescence, RPMI8226, 24 h, 100 nL compound, profiling panel (AID 1169); also: test concentration not given here", "details": "JC-1 mitochondrial potential fluorescence, higher = more signal"}, "[19]": {"assay": "JC-1 mitochondrial signal, unstimulated MM1S myeloma – cell-based, JC-1 fluorescence, 24 h, 100 nL compound, profiling panel (AID 1170); also: test concentration not given here", "details": "MM1S mitochondrial potential, higher = more signal"}, "[20]": {"assay": "resazurin metabolic signal in A549 cells – cell-based, resazurin fluorescence, 24 h, PK04 Diversity Set, profiling panel (AID 1171); also: test concentration not given here", "details": "A549 viability, higher = more signal, called active from +8 up or from −8 down"}}, "note": "Active and inactive are the calls of the source."}
{"molecule": "C=CCC(OC(C)=O)[C@@H]1[C@@H](N(Cc2ccc(-c3cccc(C(F)(F)F)c3)o2)C(=O)Cc2ccc(F)cc2)c2cc(OCCCO)ccc2N1C(=O)c1ccc2ccccc2c1", "note": "(stereo not given in full)", "values": [{"measurement": "z-score", "setting": "[1]", "result": "-0.353 (inactive)"}, {"measurement": "composite z-score", "setting": "[2]", "result": 0.0732}, {"measurement": "z-score", "setting": "[3]", "result": "0.05 (inactive)"}, {"measurement": "z-score", "setting": "[4]", "result": "-0.213 (inactive)"}, {"measurement": "z-score", "setting": "[5]", "result": "0.337 (inactive)"}, {"measurement": "z-score", "setting": "[6]", "result": "0.161 (inactive)"}, {"measurement": "z-score", "setting": "[7]", "result": 0.531}, {"measurement": "z-score", "setting": "[8]", "result": "-2.05 (inactive)"}, {"measurement": "z-score", "setting": "[9]", "result": "0.631 (inactive)"}, {"measurement": "z-score", "setting": "[10]", "result": 0.0399}, {"measurement": "z-score", "setting": "[11]", "result": -0.292}, {"measurement": "z-score", "setting": "[12]", "result": 0.499}, {"measurement": "z-score", "setting": "[13]", "result": 0.966}, {"measurement": "z-score", "setting": "[14]", "result": 0.353}, {"measurement": "z-score", "setting": "[15]", "result": 0.366}, {"measurement": "z-score", "setting": "[16]", "result": 2.03}, {"measurement": "z-score", "setting": "[17]", "result": "0.294 (inactive)"}, {"measurement": "z-score", "setting": "[18]", "result": -0.793}, {"measurement": "z-score", "setting": "[19]", "result": 0.251}, {"measurement": "z-score", "setting": "[20]", "result": "0.116 (inactive)"}]}
{"molecule": "CO[C@H]1O[C@H](CO)[C@@H](OC(=O)Nc2ccc(C(F)(F)F)cc2)[C@H](OC(=O)Nc2ccccc2-c2ccccc2)[C@@H]1OC(=O)Nc1ccccc1-c1ccccc1", "values": [{"measurement": "z-score", "setting": "[1]", "result": "0.0065 (inactive)"}, {"measurement": "composite z-score", "setting": "[2]", "result": 0.534}, {"measurement": "z-score", "setting": "[3]", "result": "4.11 (inactive)"}, {"measurement": "z-score", "setting": "[4]", "result": "1.04 (inactive)"}, {"measurement": "z-score", "setting": "[5]", "result": "0.14 (inactive)"}, {"measurement": "z-score", "setting": "[6]", "result": "0.817 (inactive)"}, {"measurement": "z-score", "setting": "[7]", "result": 0.672}, {"measurement": "z-score", "setting": "[8]", "result": "-0.803 (inactive)"}, {"measurement": "z-score", "setting": "[9]", "result": "-0.549 (inactive)"}, {"measurement": "z-score", "setting": "[10]", "result": -1.23}, {"measurement": "z-score", "setting": "[11]", "result": -1.34}, {"measurement": "z-score", "setting": "[12]", "result": -0.029}, {"measurement": "z-score", "setting": "[13]", "result": -0.745}, {"measurement": "z-score", "setting": "[14]", "result": -0.413}, {"measurement": "z-score", "setting": "[15]", "result": -0.909}, {"measurement": "z-score", "setting": "[16]", "result": -0.58}, {"measurement": "z-score", "setting": "[17]", "result": "0.688 (inactive)"}, {"measurement": "z-score", "setting": "[18]", "result": -0.172}, {"measurement": "z-score", "setting": "[19]", "result": -0.35}, {"measurement": "z-score", "setting": "[20]", "result": "-1.35 (inactive)"}]}
{"molecule": "COC(=O)[C@@]1(Cc2ccc(F)cc2)[C@H]2c3cc(C(=O)N4CCCC4)n(CCO)c3C[C@H]2CN1C(=O)c1ccccc1", "values": [{"measurement": "z-score", "setting": "[1]", "result": "-1.56 (inactive)"}, {"measurement": "composite z-score", "setting": "[2]", "result": -0.193}, {"measurement": "z-score", "setting": "[3]", "result": "2.59 (inactive)"}, {"measurement": "z-score", "setting": "[4]", "result": "0.279 (inactive)"}, {"measurement": "z-score", "setting": "[5]", "result": "1.48 (inactive)"}, {"measurement": "z-score", "setting": "[6]", "result": "0.716 (inactive)"}, {"measurement": "z-score", "setting": "[7]", "result": 0.871}, {"measurement": "z-score", "setting": "[8]", "result": "0.54 (inactive)"}, {"measurement": "z-score", "setting": "[9]", "result": "2 (inactive)"}, {"measurement": "z-score", "setting": "[10]", "result": 0.15}, {"measurement": "z-score", "setting": "[11]", "result": 0.448}, {"measurement": "z-score", "setting": "[12]", "result": -0.35}, {"measurement": "z-score", "setting": "[13]", "result": -0.885}, {"measurement": "z-score", "setting": "[14]", "result": 0.309}, {"measurement": "z-score", "setting": "[15]", "result": -0.929}, {"measurement": "z-score", "setting": "[16]", "result": 1.04}, {"measurement": "z-score", "setting": "[17]", "result": "0.379 (inactive)"}, {"measurement": "z-score", "setting": "[18]", "result": -0.249}, {"measurement": "z-score", "setting": "[19]", "result": -0.996}, {"measurement": "z-score", "setting": "[20]", "result": "0.11 (inactive)"}]}
{"molecule": "COc1ccc([Si](C)(C)[C@H]2[C@H](CC(=O)N3Cc4ccccc4C[C@H]3CO)O[C@@]3(C(=O)N(Cc4cccc(N5C(=O)c6cccc7cccc5c67)c4)c4ccccc43)[C@@H]2C)cc1", "values": [{"measurement": "z-score", "setting": "[1]", "result": "-0.437 (inactive)"}, {"measurement": "composite z-score", "setting": "[2]", "result": -0.362}, {"measurement": "z-score", "setting": "[3]", "result": "5.25 (inactive)"}, {"measurement": "z-score", "setting": "[4]", "result": "0.572 (inactive)"}, {"measurement": "z-score", "setting": "[5]", "result": "1 (inactive)"}, {"measurement": "z-score", "setting": "[6]", "result": "0.793 (inactive)"}, {"measurement": "z-score", "setting": "[7]", "result": -0.112}, {"measurement": "z-score", "setting": "[8]", "result": "-1.79 (inactive)"}, {"measurement": "z-score", "setting": "[9]", "result": "-0.0145 (inactive)"}, {"measurement": "z-score", "setting": "[10]", "result": -0.799}, {"measurement": "z-score", "setting": "[11]", "result": 0.653}, {"measurement": "z-score", "setting": "[12]", "result": 0.986}, {"measurement": "z-score", "setting": "[13]", "result": -0.475}, {"measurement": "z-score", "setting": "[14]", "result": -2.54}, {"measurement": "z-score", "setting": "[15]", "result": -4.12}, {"measurement": "z-score", "setting": "[16]", "result": 0.813}, {"measurement": "z-score", "setting": "[17]", "result": "0.611 (inactive)"}, {"measurement": "z-score", "setting": "[18]", "result": -1.19}, {"measurement": "z-score", "setting": "[19]", "result": -1.72}, {"measurement": "z-score", "setting": "[20]", "result": "-1.02 (inactive)"}]}
